Experimental data reported in PubChem BioAssay (NCATS).
Several values for one entry are separate records, joined by “and”; a condition that tells them apart may be missing. Identical values can stand only once. Inconclusive results are not listed. Entries that show only a call come without a potency. Values without a mark were called inactive. Activity calls are given as the source filed them. Unless noted, the call rests on the fitted dose curve; in most records, active means well fitted curve in the direction sought with a large enough effect; inconclusive means small, poorly fitted or top-dose-only effect, or another doubt; inactive means no such curve, though single readings can be large; an effect the other way counts as inactive or inconclusive.

Experiments:
[1] = biological target: Cellular tumor antigen p53 (Homo sapiens) (UniProt P04637); assay: Primary qHTS for small molecule compounds that upregulate eGFP-tagged delta133p53alpha (in N-terminal) cells. (AID 2060322); conditions: NCI-H358 eGFP-delta133p53alpha fluorescence, 24 h; activation: active compounds read high;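 further: cells pre-induced with doxycycline then dosed without doxycycline; series mostly up to about 56 µM; nearly all actives have a fitted effect of over 75% in size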
Cellular tumor antigen p53 (Homo sapiens), sequence (P04637 whole entry, looked up): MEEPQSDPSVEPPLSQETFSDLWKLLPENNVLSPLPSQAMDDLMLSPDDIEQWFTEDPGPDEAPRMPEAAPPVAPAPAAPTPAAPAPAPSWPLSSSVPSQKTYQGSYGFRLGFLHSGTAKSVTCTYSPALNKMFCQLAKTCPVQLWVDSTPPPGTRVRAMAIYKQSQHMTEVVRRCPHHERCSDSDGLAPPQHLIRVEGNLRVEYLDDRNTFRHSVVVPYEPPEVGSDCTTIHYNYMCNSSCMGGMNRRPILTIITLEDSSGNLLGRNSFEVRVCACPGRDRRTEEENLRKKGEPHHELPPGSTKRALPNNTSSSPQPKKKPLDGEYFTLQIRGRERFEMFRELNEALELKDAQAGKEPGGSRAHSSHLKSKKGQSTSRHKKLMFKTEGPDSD
Method in brief: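 NCI-H358 cells pre-induced 24 h with 10 ng/ml doxycycline for eGFP-delta133p53alpha, plated dox-free and exposed 24 h at 37C to titrated compounds. Fixed, Hoechst-stained; gated GFP peak intensity by laser scanning cytometry, normalized to DMSO (0%) and 57.5 uM 5-azacytidine (100%).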

[2] = biological target: Cellular tumor antigen p53 (Homo sapiens) (UniProt P04637); assay: Primary qHTS for small molecule compounds that upregulate eGFP-tagged delta133p53alpha (in C-terminal) cells. (AID 2060324)
Method in brief: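 Concentration-response screen: compounds titrated onto pre-induced NCI-H358 D133p53a-eGFP cells, incubated one day, fixed with 3.5% PFA. Per-cell GFP peak intensity was gated, then normalized against intraplate controls.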

[3] = biological target: Aldehyde dehydrogenase, mitochondrial (Homo sapiens) (UniProt P05091); assay: qHTS for Inhibitors of the Aldehyde Dehydrogenase Family (ALDH2) Validation screens (AID 2061302; active means well fitted inhibition curve with a large enough effect; title and protocol of this record describe different tests)
[4] = biological target: Retinaldehyde dehydrogenase 3 (Homo sapiens) (UniProt P47895); assay: qHTS for Inhibitors of the Aldehyde Dehydrogenase Family (ALDH1A3) Validation screen (AID 2061312); further: nearly all actives have a fitted effect of over 45% in size
[5] = BET inhibitor-based combinations targeting novel dependencies in MECOM-rearranged (r) AML: SET-2 cell line (AID 2202231); conditions: SET-2 AML cells viability, CellTiter-Glo luminescence, 48 h; viability: active compounds read low, concentration not given here; further: nearly all actives have a fitted effect of over 35% in size; further: potency means the concentration at half of the fitted maximal effect
Method in brief: (§1)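 AML cell lines seeded at 500 cells/well, treated with 11-point dose curves for 48 h. Viability by CellTiter-Glo luminescence, normalised to DMSO and empty wells; activity expressed as AUC and per-cell-line Z-transformed AUC.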

[6] = BET inhibitor-based combinations targeting novel dependencies in MECOM-rearranged (r) AML: OCI-AML3 cell line (AID 2202232); conditions: Potency: OCI-AML3 viability; further: nearly all actives have a fitted effect of over 35% in size; further: potency means the concentration at half of the fitted maximal effect
Method in brief: as §1

[7] = BET inhibitor-based combinations targeting novel dependencies in MECOM-rearranged (r) AML: MV-4-11 cell line (AID 2202233); further: nearly all actives have a fitted effect of over 45% in size; further: potency means the concentration at half of the fitted maximal effect
Method in brief: (§2)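 Cells at 500/well were exposed for 48 hr to MIPE v5.0 drugs as 11-point dose curves. Viability was read by CellTiter-Glo luminescence and normalized to DMSO and empty-well controls. Activity was expressed as AUC and per-cell-line Z-AUC.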

[8] = BET inhibitor-based combinations targeting novel dependencies in MECOM-rearranged (r) AML: HNT-34 cell line (AID 2202234); further: nearly all actives have a fitted effect of over 35% in size; further: potency means the concentration at half of the fitted maximal effect
Method in brief: as §2

[9] = BET inhibitor-based combinations targeting novel dependencies in MECOM-rearranged (r) AML: UCSD-AML1 cell line (AID 2202235); further: nearly all actives have a fitted effect of over 40% in size; further: potency means the concentration at half of the fitted maximal effect
Method in brief: as §2

[10] = BET inhibitor-based combinations targeting novel dependencies in MECOM-rearranged (r) AML: AML-191 cell line (AID 2202236; further: nearly all actives have a fitted effect of over 35% in size; further: potency means the concentration at half of the fitted maximal effect)
Method in brief: as §1

[11] = BET inhibitor-based combinations targeting novel dependencies in MECOM-rearranged (r) AML: AML-194 cell line (AID 2202237; further: nearly all actives have a fitted effect of over 40% in size; further: potency means the concentration at half of the fitted maximal effect)
Method in brief: as §1

Structure (SMILES)	activation [1]	Potency [2]	Potency [3]	Potency [4]	viability [5] [%]	Potency [6]	Potency [7]	Potency [8]	Potency [9]	Potency [10]	Potency [5]	Potency [11]
Cc1ccc(C(=O)Nc2ccc(S(=O)(=O)O)c3cc(S(=O)(=O)O)cc(S(=O)(=O)O)c23)cc1NC(=O)c1cccc(NC(=O)Nc2cccc(C(=O)Nc3cc(C(=O)Nc4ccc(S(=O)(=O)O)c5cc(S(=O)(=O)O)cc(S(=O)(=O)O)c45)ccc3C)c2)c1	-19.3% and -10.7% and -18.3%	inactive	inactive	inactive	108	inactive	inactive	inactive	inactive	inactive	–	–
C[C@H](CS)C(=O)N1CCC[C@H]1C(=O)O	1.67% and -24.1%	inactive	inactive	inactive	–	–	–	–	–	–	–	–
COC(=O)C1=C(C)NC(C)=C([N+](=O)[O-])C1c1ccccc1C(F)(F)F (centres undefined)	-39.9%	inactive	inactive	inactive	–	–	–	–	–	–	–	–
CCc1cccc2c3c([nH]c12)C(CC)(CC(=O)O)OCC3 (centres undefined)	-0.565% and -1.6%	inactive	inactive	inactive	–	–	–	–	–	–	–	–
C[N+](C)(C)CC=O	-21.7%	inactive	inactive	inactive	–	–	–	–	–	–	–	–
COC(=O)Nc1nc2ccc(C(=O)c3cccs3)cc2[nH]1	-4.18%	inactive	inactive	inactive	–	93.4 nM (active)	118 nM (active)	83.3 nM (active)	83.3 nM (active)	66.1 nM (active)	209 nM (active)	332 nM (active)
CNC1(C)C2CCC(C2)C1(C)C (centres undefined)	-45.5%	inactive	inactive	inactive	–	–	–	–	–	–	–	–
CC#CCOC(=O)c1c(C)nc2sc3c(c2c1N)CCC(O)C3 (centres undefined)	-13.8%	inactive	inactive	inactive	–	–	–	–	–	–	–	–
NC(=O)c1ccc2[nH]ccc2c1	3.04%	inactive	inactive	inactive	107	inactive	inactive	inactive	inactive	inactive	–	inactive
O=C(O)CNC(=O)C(CS)Cc1ccccc1 (centres undefined)	-14.4%	inactive	inactive	inactive	–	–	–	–	–	–	–	–
NCCS	-9.6% and 3.67%	inactive	inactive	inactive	–	–	–	–	–	–	–	–
CCCN(CCC)C(=O)C(CCC(=O)O)NC(=O)c1ccccc1 (centres undefined)	-4.18% and 0.787%	inactive	inactive	inactive	109	inactive	inactive	inactive	inactive	inactive	–	inactive
CCCn1c(=O)[nH]c(=O)c2[nH]cnc21	24.9%	inactive	inactive	inactive	–	–	–	–	–	–	–	–
NS(=O)(=O)c1cc2c(cc1Cl)NCNS2(=O)=O	-8.47% and 26.3% and -35.3%	inactive	inactive	inactive	107	inactive	inactive	inactive	inactive	inactive	–	inactive
NCC(O)(CS(=O)(=O)O)c1ccc(Cl)cc1 (centres undefined)	-28.8%	inactive	inactive	inactive	–	–	–	–	–	–	–	–
CN(CCOc1ccc(NS(C)(=O)=O)cc1)CCc1ccc(NS(C)(=O)=O)cc1	-5.08% and 6.34% and 4.63%	inactive	inactive	inactive	110	inactive	inactive	inactive	inactive	inactive	–	–
CCCCNc1cc(C(=O)O)cc(S(N)(=O)=O)c1Oc1ccccc1	1.67% and 7.38% and -16.3%	inactive	inactive	inactive	115	inactive	inactive	inactive	inactive	inactive	–	inactive
N[C@@H](CC(=O)O)C(=O)O	-3.52%	inactive	inactive	inactive	–	–	–	–	–	–	–	–
NCCCCCC(=O)O	2.82% and -3.41%	inactive	inactive	inactive	112	3.7 nM (active)	inactive	inactive	inactive	inactive	–	inactive
CCCNCC(O)COc1ccccc1C(=O)CCc1ccccc1 (centres undefined)	15% and -5.02% and 3.52%	inactive	inactive	inactive	84.2	–	–	–	–	–	–	–
NCCNS(=O)(=O)c1cccc2c(Cl)cccc12	-38%	inactive	inactive	inactive	–	–	–	–	–	–	–	–
